Values without a mark were called inactive. Records with an inconclusive call do not appear. Active and inactive are the calls of the source. Unless noted, calls come from the whole dose curve; as a rule, active = well fitted curve in the direction sought with a large enough effect in the repeat runs; inconclusive = weak or mixed curves; inactive = no such curve, though single readings can be large; an effect the other way counts as inactive or inconclusive.

Test [1] can be described thus: qHTS assay to identify small molecule antagonists of the retinoid acid receptor (RAR) signaling pathway - cell viability counter screen (AID 1159551). Note: nearly all actives have a fitted effect of over 35% in size. An outline of the steps:
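Following overnight attachment, C3RL4 reporter cells received DMSO-dissolved compounds and then retinol (1 uM final). Six hours later at 37 C, ATP content was measured by CellTiter-Glo luminescence.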
On the technique in general: In qHTS, concentration-response curves come from the screen itself.

The nature of test [2]: qHTS assay to identify small molecule antagonists of the retinoic acid receptor (RAR) signaling pathway (AID 1159552; note: nearly all actives have a fitted effect of over 50% in size). An outline of the steps: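 Quantitative HTS in C3RL4 RARE-luciferase reporter cells. Compounds were added with 1 uM (final) retinol; luminescence was read after 6 hr.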
The nature of test [3]: qHTS assay to identify small molecule agonists of the retinoic acid receptor (RAR) signaling pathway (AID 1159553). An outline of the steps:
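Cell line C3RL4, RARE luciferase reporter. Treatment: compounds in DMSO, 6 hr, 37 C, 5% CO2, after overnight plating. Detection: luminescence, 30 min RT after reagent.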

Test [4] in a line: qHTS assay to identify small molecule antagonists of the estrogen related receptor (ERR) signaling pathway from Tox21 library - cell viability counter screen (AID 1224834). Note: nearly all actives have a fitted effect of over 30% in size. An outline of the steps: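 Viability readout (CellTiter-Fluor fluorescence, 30 min at 37 C) multiplexed with the ERR assay; cells treated 17.5 h at 37 C with compounds delivered in DMSO.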
In test [5] the target is Luciferin 4-monooxygenase (Photinus pyralis) (UniProt P08659). Description: qHTS assay to identify small molecule inhibitors of firefly luciferase (AID 1224835). Note: nearly all actives have a fitted effect of over 25% in size. An outline of the steps: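 Biochemical qHTS: compounds run as interplate titrations against purified firefly enzyme, with D-luciferin and ATP each at its KM concentration. Light output recorded by CCD imaging.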

Test [6] is described as follows: qHTS assay to identify small molecule agonists of the constitutive androstane receptor (CAR) signaling pathway - cell viability counter screen (AID 1224836). Note: nearly all actives have a fitted effect of over 45% in size. An outline of the steps:
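Counter screen multiplexed with the CAR reporter readout: HepG2 cells co-transfected with hCAR and the CYP2B6-2.2kb construct receive a 15-concentration compound series and 0.75 uM PK11195 (final), then CellTiter-Fluor fluorescence is read after 23 h.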

Test [7] in a line: qHTS assay to identify small molecule antagonists of the constitutive androstane receptor (CAR) signaling pathway - cell viability counter screen (AID 1224837). Note: nearly all actives have a fitted effect of over 45% in size. Summed up:
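Fluorescence from CellTiter-Fluor served as the viability signal. Human hepatoma HepG2 cells stably bearing hCAR and CYP2B6-2.2kb received compound plus CITCO (50 nM final) for 23 hr.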

Test [8] has as its target Nuclear receptor subfamily 1 group I member 3 (Homo sapiens) (UniProt Q14994). The test is described as follows: qHTS assay to identify small molecule antagonists of the constitutive androstane receptor (CAR) signaling pathway (AID 1224838).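 Note: HepG2 cells stably expressing hCAR with CYP2B6 luciferase reporter stimulated by CITCO; nearly all actives have a fitted effect of over 40% in size.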 Summed up: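 Quantitative HTS in double-stable HepG2-CYP2B6-hCAR cells. After 4 h plating, cells get compound (15 concentrations) and CITCO at 50 nM final, incubate 24 h at 37 C, then ONE-Glo luminescence is read.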

The target is the same in test [9]. The test is described as follows: qHTS assay to identify small molecule agonists of the constitutive androstane receptor (CAR) signaling pathway (AID 1224839). Note: nearly all actives have a fitted effect of over 15% in size. Summed up: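 A 15-concentration quantitative screen uses HepG2 cells co-transfected stably with human CAR and CYP2B6-2.2kb reporter. Treatment lasts 24 h with 0.75 uM PK11195 final present; ONE-Glo luminescence is the signal.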

The nature of test [10]: qHTS assay to identify small molecule antagonists of the estrogen related receptor signaling pathway with the pleiotropic PPARgamma coactivator (PGC) from Tox21 10K library - cell viability counter screen (AID 1224840; active = well fitted cell-killing curve with a large enough effect in the repeat runs, not every such curve was filed as active; note: nearly all actives have a fitted effect of over 40% in size). An outline of the steps:
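Compounds in DMSO, alongside positive and negative controls, were pinned onto PGC/ERR cells (2,000 per well). Exposure lasted 17.5 hours at 37 C, followed by a 30-minute CellTiter-Fluor incubation and fluorescence reading.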

Test [11] is described as follows: qHTS assay to identify small molecule antagonists of the estrogen related receptor signaling pathway with the pleiotropic PPARgamma coactivator (PGC) from Tox21 10K library (AID 1224841; call rule not given here; note: actives are mostly falling curves and most rising ones were filed inactive; nearly all actives have a fitted effect of over 50% in size). Summed up: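 Compound exposure ran 18 hours at 37 C in PGC/ERR cells (2,000/well) that had first rested 6 hours in a 37 C/5% CO2 incubator. Luciferase activity was then detected with One-Glo after a 30-minute room-temperature step.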

Test [12] in a line: qHTS assay to identify small molecule agonists of the estrogen related receptor signaling pathway with the pleiotropic PPARgamma coactivator (PGC) from Tox21 10K library (AID 1224842). Note: nearly all actives have a fitted effect of over 15% in size. An outline of the steps:
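PGC/ERR reporter cell line, 2,000 cells per well, incubated 6 h at 37 C before 23 nL compound in DMSO was added. After 18 h at 37 C, One-Glo luminescence read following 30 min at room temperature.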

Test [13] concerns the target Thyrotropin receptor (Homo sapiens) (UniProt P16473). Description: qHTS assay to identify small molecule agonists of the thyroid stimulating hormone receptor (TSHR) signaling pathway (AID 1224843; calls by dose curve; note: nearly all actives have a fitted effect of over 45% in size; note: potency is the fitted concentration of half-maximal effect). An outline of the steps: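 TSHR-HEK293 cells in agonist mode, 30 min room-temperature step, then cAMP measured by competitive HTRF (cAMP-d2 with anti-cAMP cryptate) after 1 h at room temperature. Tested at 15 concentrations in triplicate.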

Test [14] can be described thus: qHTS assay to identify small molecule agonists of the hypoxia (HIF-1) signaling pathway - cell viability counter screen (AID 1224844; calls by dose curve; note: nearly all actives have a fitted effect of over 50% in size). Summed up:
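Luminescent ATP content (CellTiter-Glo, 30 min, room temperature) served as the viability measure in HRE-bla ME-180 cells exposed to compounds for 17 hrs in low-serum medium (0.5% dialyzed FBS).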

Test [15] is described as follows: qHTS assay to identify small molecule agonists of H2AX (AID 1224845; active = well fitted activation curve with a large enough effect in the signal ratio in the repeat runs, not every such curve was filed as active; the % refers to the signal ratio). Summed up:
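Wild-type CHO-K1 cells, plated overnight, exposed 3hr at 37C to 15 concentrations (0.76% DMSO final). Lysed, then HTRF anti-pH2AX (S139) cryptate and anti-H2AX-d2 antibodies, 24 hr room temperature; 665/620 nm emission read.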

The nature of test [16]: qHTS assay to identify small molecule agonists of the hypoxia (HIF-1) signaling pathway (AID 1224846; active = well fitted activation curve with a large enough effect in the signal ratio in the repeat runs, not every such curve was filed as active; the % refers to the signal ratio). Summed up: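 Measured by blue/green FRET after loading CCF4-AM: beta-lactamase expressed from a hypoxia response element in ME-180 cells. Test agents were delivered in DMSO and left 17 hrs; cells had been plated 5 hrs earlier in low-serum (0.5% dialyzed FBS) medium.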
Test [17] in a line: qHTS assay to identify small molecule agonists of H2AX - cell viability counter screen (AID 1224847; calls by dose curve; note: top concentration of the series differs between compounds; nearly all actives have a fitted effect of over 30% in size). Summed up: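 We seed wild-type CHO-K1 cells overnight, treat them for 3 hr at 37C with compounds in 15-concentration series, and quantify remaining viability by CellTiter-Glo luminescence.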
A short description of test [18]: qHTS assay to identify small molecule antagonists of the estrogen related receptor (ERR) signaling pathway from Tox21 library (AID 1224848). Note: nearly all actives have a fitted effect of over 50% in size. An outline of the steps: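 ERR reporter cell line (from NTP) seeded 2,000 cells/well, rested 6 h at 37 C/5% CO2, then pin-dosed with compounds in DMSO. After 18 h at 37 C, ONE-Glo added; luminescence read after 30 min at room temperature.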

Test [19] in a line: qHTS assay to identify small molecule agonists of the estrogen related receptor (ERR) signaling pathway from Tox21 library (AID 1224849; calls by dose curve; note: nearly all actives have a fitted effect of over 15% in size). The note with it: ERR reporter cell line, ONE-Glo luciferase, 18 h; at 92.4 µM (top of the series) unless noted. Summed up:
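We plated ERR reporter cells, waited 6 h, added compounds in DMSO by pin tool and incubated them 18 h at 37 C. ONE-Glo was then added and luminescence read after 30 min.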

Test [20] can be described thus: qHTS RealTime-Glo MT Cell Viability Assay in HepG2 cells - 24 hour (AID 1224867). Note: nearly all actives have a fitted effect of over 50% in size. An outline of the steps:
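HepG2 suspension premixed with RealTime-Glo reagents is plated at 600 cells per well and left 5 h at 37 C/5% CO2. Compounds in DMSO then go in, and bioluminescence reflecting viable cell number is recorded over 40 h.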
% is set by controls: 0 for no effect and ±100 for the full control effect.

Luciferin 4-monooxygenase (Photinus pyralis), sequence (P08659 whole entry, looked up): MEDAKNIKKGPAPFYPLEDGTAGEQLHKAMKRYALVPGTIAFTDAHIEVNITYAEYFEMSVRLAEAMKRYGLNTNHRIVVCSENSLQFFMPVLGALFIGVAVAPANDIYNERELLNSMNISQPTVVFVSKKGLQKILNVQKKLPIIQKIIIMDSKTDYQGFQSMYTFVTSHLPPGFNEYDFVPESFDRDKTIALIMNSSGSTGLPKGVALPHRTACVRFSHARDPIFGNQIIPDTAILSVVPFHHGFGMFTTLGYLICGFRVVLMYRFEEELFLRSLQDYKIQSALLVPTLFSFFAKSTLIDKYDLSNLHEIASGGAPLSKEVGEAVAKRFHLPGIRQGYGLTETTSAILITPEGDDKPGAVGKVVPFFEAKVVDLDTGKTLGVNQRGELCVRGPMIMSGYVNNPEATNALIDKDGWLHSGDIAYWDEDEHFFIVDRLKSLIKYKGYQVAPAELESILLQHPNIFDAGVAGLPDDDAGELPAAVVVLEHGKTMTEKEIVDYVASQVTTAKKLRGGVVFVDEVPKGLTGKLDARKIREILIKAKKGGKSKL
Nuclear receptor subfamily 1 group I member 3 (Homo sapiens), sequence (Q14994 whole entry, looked up): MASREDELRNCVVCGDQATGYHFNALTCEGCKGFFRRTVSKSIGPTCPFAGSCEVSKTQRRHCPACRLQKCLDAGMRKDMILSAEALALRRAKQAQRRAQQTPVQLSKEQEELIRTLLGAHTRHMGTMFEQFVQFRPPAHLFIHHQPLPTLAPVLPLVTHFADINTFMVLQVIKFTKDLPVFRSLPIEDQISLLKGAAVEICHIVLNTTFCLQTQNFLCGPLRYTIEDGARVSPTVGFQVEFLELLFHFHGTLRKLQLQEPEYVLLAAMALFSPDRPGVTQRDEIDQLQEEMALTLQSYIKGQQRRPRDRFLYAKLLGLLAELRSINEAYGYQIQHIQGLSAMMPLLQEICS
Thyrotropin receptor (Homo sapiens), sequence (P16473 whole entry, looked up): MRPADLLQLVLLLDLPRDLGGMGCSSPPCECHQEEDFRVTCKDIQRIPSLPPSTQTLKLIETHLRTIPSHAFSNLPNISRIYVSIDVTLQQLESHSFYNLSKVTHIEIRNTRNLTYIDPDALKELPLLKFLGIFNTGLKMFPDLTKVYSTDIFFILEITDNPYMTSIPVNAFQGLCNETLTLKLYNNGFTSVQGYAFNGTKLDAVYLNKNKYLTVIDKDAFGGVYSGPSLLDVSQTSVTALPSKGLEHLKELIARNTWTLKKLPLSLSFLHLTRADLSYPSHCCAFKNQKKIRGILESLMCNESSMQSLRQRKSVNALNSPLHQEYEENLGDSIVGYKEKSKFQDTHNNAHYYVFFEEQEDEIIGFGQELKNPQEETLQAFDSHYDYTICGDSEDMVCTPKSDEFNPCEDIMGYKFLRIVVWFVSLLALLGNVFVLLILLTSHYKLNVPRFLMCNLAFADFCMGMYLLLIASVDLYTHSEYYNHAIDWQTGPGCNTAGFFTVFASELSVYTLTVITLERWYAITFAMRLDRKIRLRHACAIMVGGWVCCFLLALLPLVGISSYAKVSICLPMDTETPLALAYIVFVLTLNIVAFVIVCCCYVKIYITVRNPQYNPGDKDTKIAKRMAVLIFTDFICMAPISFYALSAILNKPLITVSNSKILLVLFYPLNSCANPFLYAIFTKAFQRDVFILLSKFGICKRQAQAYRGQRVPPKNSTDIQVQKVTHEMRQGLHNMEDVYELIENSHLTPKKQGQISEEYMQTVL

For the compound `N=C(N)N`, the compound was called inactive in test [1], in test [2], in test [4], in [6], in [7] and in test [8]. Also, the compound was classed as inactive in test [10], in test [14], in test [15], in test [16], in test [17] and in test [18]. In test [20], the outcome was inactive. Besides, the Potency entry in test [3], in test [5], in [9], in [11], in [12] and in [13] was “inactive” in each case. Further, the activity change, positive = activation in [19] is 0.947% [at 42.5 µM].

Turning to `CC(=O)c1c(C)cc(C(C)(C)C)cc1C`, the result in test [1], in test [2], in [4], in test [6], in test [7] and in [8] was inactive. The compound was called inactive in [10], in test [14], in [15], in [16], in test [18] and in [20]. Besides, the Potency entry in test [3], in test [5], in test [9], in [11] and in [12] was “inactive” in each case. Also, the activity change, positive = activation in test [19] was -1.7%.

Take `O=Cc1ccc(C(=O)O)cc1`: the compound was classed as inactive in test [1], in test [2], in test [4], in test [6], in test [7] and in [8]. The compound was called inactive in [10], in [14], in [15], in [16], in test [17] and in test [20]. The Potency entry in [3], in test [5], in test [9] and in test [13] was “inactive” in each case.

As for `CC(C)=CCC/C(C)=C\C#N`, the call in test [1], in test [2], in test [4], in test [6], in [7] and in test [8] was inactive. For the same compound, the outcome in test [10], in test [14], in [15], in test [16], in [17] and in test [20] was inactive. Further, the Potency entry in test [3], in test [5], in test [9] and in test [13] was “inactive” in each case.

Turning to `c1coc(Cn2cccc2)c1`, the result in test [1], in test [2], in test [4], in test [6], in test [7] and in test [8] was inactive. Further, the compound was called inactive in [10], in test [14], in test [15], in test [16] and in test [20]. Moreover, the Potency entry in [3], in test [5], in test [9] and in [13] was “inactive” each time.

On to `O=c1c(O)c(O)c1=O`, for which the compound was classed as inactive in [1], in test [2], in [4], in test [6], in [7] and in test [8]. The outcome in test [10], in [14], in [15], in test [16], in test [17] and in [20] was inactive. Besides, the Potency entry in test [3], in test [5] and in test [9] was “inactive” throughout. In addition, the Potency in [13] was 27.3 µM (active).

In the case of `CC(C)(C)c1ccc(N)cc1`, the compound was classed as inactive in test [1], in [2], in test [4], in [6], in test [7] and in test [8]. Moreover, the compound was classed as inactive in test [10], in [14], in test [15], in test [16], in test [17] and in test [18]. Besides, the outcome in test [20] was inactive. The Potency result in [3], in test [5], in test [9], in test [11] and in [12] was “inactive” in each case.

For the origin of these results see PubChem BioAssay (Tox21).
